Experimental data taken from PubChem BioAssay AID1159580 (chemical genetic matrix, 2015).
The whole screen tested about 5,500 compounds, of which about 2,000 (36%) were called active. Another 18% or so got no clear call; they are omitted. Cut-off read from the data, not from the text of the source: active = normalized growth mostly below about 0.91 (no sharp cut-off); inconclusive = no clear call, values can overlap the other calls; inactive = mostly above about 0.92. Some of the results follow.

Test: chemical genetic growth profiling, strain panel (AID 1159580);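 note: tested at 20 µM; growth read once vehicle control cultures reached saturation at 30 °C; 1 = growth at the plate median or of vehicle wells; lower values mean less growth of the strain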
Conditions: growth OD

Measured: normalized growth

COc1cc([C@@H]2c3cc4c(cc3C(O[C@@H]3O[C@@H]5CO[C@@H](c6cccs6)OC5[C@H](O)[C@H]3O)C3COC(=O)[C@@H]32)OCO4)cc(OC)c1O (stereo not given in full)
inactive: S. cerevisiae deletion strains, locus YJR066W, strain TOR1, hits give low values 0.99 | S. cerevisiae deletion strains, locus YKL009W, strain mrt4, hits give low values 1.03 | S. cerevisiae deletion strains, locus YKL068W, hits give low values 1.01 | S. cerevisiae deletion strains, locus YKL085W, strain MDH1 (second series), hits give low values 1 | S. cerevisiae deletion strains, locus YKL085W, strain MDH1, hits give low values 1 | S. cerevisiae deletion strains, locus YKL160W, strain elf1, hits give low values 1.05 | S. cerevisiae deletion strains, locus YKL190W, strain CNB1, hits give low values 0.997 | S. cerevisiae deletion strains, locus YKR001C, strain vps1, hits give low values 1.02 | S. cerevisiae deletion strains, locus YKR026C, strain gcn3, hits give low values 0.986 | S. cerevisiae deletion strains, locus YKR091W, strain srl3, hits give low values 0.998 | S. cerevisiae deletion strains, locus YLL001W, strain dnm1, hits give low values 1.05 | S. cerevisiae deletion strains, locus YLL026W, hits give low values 0.984 | S. cerevisiae deletion strains, locus YLL041C, strain sdh2, hits give low values 0.967 | S. cerevisiae deletion strains, locus YLR027C, strain aat2, hits give low values 0.985 | S. cerevisiae deletion strains, locus YLR039C, strain RIC1, hits give low values 1.01 | S. cerevisiae deletion strains, locus YLR058C, strain SHM2, hits give low values 1 | S. cerevisiae deletion strains, locus YLR102C, strain apc9, hits give low values 1.02 | S. cerevisiae deletion strains, locus YLR113W, strain HOG1, hits give low values 1.01 | S. cerevisiae deletion strains, locus YLR221C, strain rsa3, hits give low values 1.03 | S. cerevisiae deletion strains, locus YLR258W, strain gsy2, hits give low values 1 | S. cerevisiae deletion strains, locus YLR262C, strain YPT6 (second series), hits give low values 1 | S. cerevisiae deletion strains, locus YLR262C, strain YPT6, hits give low values 0.964 | S. cerevisiae deletion strains, locus YLR268W, strain sec22, hits give low values 1.02 | S. cerevisiae deletion strains, locus YLR320W, strain mms22, hits give low values 1.01 | S. cerevisiae deletion strains, locus YLR330W, strain CHS5, hits give low values 0.999 | S. cerevisiae deletion strains, locus YLR342W, strain FKS1 (second series), hits give low values 1.01 | S. cerevisiae deletion strains, locus YLR342W, strain FKS1, hits give low values 0.99 | S. cerevisiae deletion strains, locus YLR357W, strain rsc2, hits give low values 0.98 | S. cerevisiae deletion strains, locus YLR370C, strain arc18, hits give low values 0.986 | S. cerevisiae deletion strains, locus YLR371W, strain rom2, hits give low values 1.01 | S. cerevisiae deletion strains, locus YLR384C, strain iki3, hits give low values 0.97 | S. cerevisiae deletion strains, locus YLR418C, strain cdc73, hits give low values 1.02 | S. cerevisiae deletion strains, locus YML016C, strain PPZ1, hits give low values 1 | S. cerevisiae deletion strains, locus YML032C, strain rad52, hits give low values 0.917 | S. cerevisiae deletion strains, locus YML120C, strain ndi1, hits give low values 1.02 | S. cerevisiae deletion strains, locus YML124C, strain tub3, hits give low values 1.01 | S. cerevisiae deletion strains, locus YMR058W, strain fet3, hits give low values 0.993 | S. cerevisiae deletion strains, locus YMR078C, strain ctf18, hits give low values 1.01 | S. cerevisiae deletion strains, locus YMR125W, strain sto1, hits give low values 1.01 | S. cerevisiae deletion strains, locus YMR129W, hits give low values 0.983 | S. cerevisiae deletion strains, locus YMR205C, strain PFK2, hits give low values 1.02 | S. cerevisiae deletion strains, locus YMR223W, strain ubp8, hits give low values 1.02 | S. cerevisiae deletion strains, locus YMR231W, strain pep5, hits give low values 0.978 | S. cerevisiae deletion strains, locus YMR263W, strain SAP30, hits give low values 1 | S. cerevisiae deletion strains, locus YMR307W, strain GAS1, hits give low values 0.933 | S. cerevisiae deletion strains, locus YNL067W, strain RPL9B, hits give low values 0.998 | S. cerevisiae deletion strains, locus YNL071W, strain lat1, hits give low values 0.976 | S. cerevisiae deletion strains, locus YNL128W, strain TEP1, hits give low values 1.02 | S. cerevisiae deletion strains, locus YNL183C, strain NPR1, hits give low values 0.987 | S. cerevisiae deletion strains, locus YNL209W, strain ssb2, hits give low values 0.985 | S. cerevisiae deletion strains, locus YNL233W, strain BNI4, hits give low values 1 | S. cerevisiae deletion strains, locus YNL248C, strain rpa49, hits give low values 0.999 | S. cerevisiae deletion strains, locus YNL250W, strain rad50, hits give low values 0.977 | S. cerevisiae deletion strains, locus YNL271C, strain bni1, hits give low values 1.02 | S. cerevisiae deletion strains, locus YNL298W, strain CLA4, hits give low values 1.04 | S. cerevisiae deletion strains, locus YNL307C, strain MCK1, hits give low values 1.03 | S. cerevisiae deletion strains, locus YNL322C, strain KRE1 (second series), hits give low values 0.994 | S. cerevisiae deletion strains, locus YNR049C, strain mso1, hits give low values 0.978 | S. cerevisiae deletion strains, locus YNR052C, strain pop2, hits give low values 1.03 | S. cerevisiae deletion strains, locus YOL006C, strain TOP1, hits give low values 0.89 | S. cerevisiae deletion strains, locus YOL012C, strain htz1 0.835 | S. cerevisiae deletion strains, locus YOL147C, strain pex11, hits give low values 1.01 | S. cerevisiae deletion strains, locus YOR001W, strain rrp6, hits give low values 0.933 | S. cerevisiae deletion strains, locus YOR061W, strain CKA2, hits give low values 1 | S. cerevisiae deletion strains, locus YOR069W, strain VPS5, hits give low values 1 | S. cerevisiae deletion strains, locus YOR070C, strain gyp1, hits give low values 0.991 | S. cerevisiae deletion strains, locus YOR080W, strain dia2, hits give low values 0.971 | S. cerevisiae deletion strains, locus YOR083W, strain WHI5, hits give low values 1.05 | S. cerevisiae deletion strains, locus YOR106W, strain vam3, hits give low values 1.02 | S. cerevisiae deletion strains, locus YOR136W, strain idh2, hits give low values 1.02 | S. cerevisiae deletion strains, locus YOR144C, strain elg1, hits give low values 1.01 | S. cerevisiae deletion strains, locus YOR184W, strain ser1, hits give low values 1.01 | S. cerevisiae deletion strains, locus YOR231W, strain MKK1, hits give low values 1 | S. cerevisiae deletion strains, locus YOR265W, strain rbl2, hits give low values 0.985 | S. cerevisiae deletion strains, locus YOR270C, strain vph1, hits give low values 0.891 | S. cerevisiae deletion strains, locus YOR290C, strain snf2, hits give low values 0.982 | S. cerevisiae deletion strains, locus YOR316C, strain cot1, hits give low values 1.03 | S. cerevisiae deletion strains, locus YPL051W, strain arl3, hits give low values 1.03 | S. cerevisiae deletion strains, locus YPL055C, strain LGE1, hits give low values 0.996 | S. cerevisiae deletion strains, locus YPL078C, strain atp4, hits give low values 1.03 | S. cerevisiae deletion strains, locus YPL106C, strain sse1, hits give low values 1.01 | S. cerevisiae deletion strains, locus YPL240C, strain hsp82, hits give low values 0.99 | S. cerevisiae deletion strains, locus YPL241C, strain CIN2, hits give low values 1 | S. cerevisiae deletion strains, locus YPL256C, strain CLN2, hits give low values 1.03 | S. cerevisiae deletion strains, locus YPR119W, strain clb2, hits give low values 1.01 | S. cerevisiae deletion strains, locus YPR141C, strain kar3, hits give low values 1.01 | S. cerevisiae deletion strains, locus YPR163C, strain tif3, hits give low values 1.03 | S. cerevisiae deletion strains, locus YPR167C, strain met16, hits give low values 1.02 | S. cerevisiae deletion strains, strain wtn01, hits give low values 1.03 | S. cerevisiae strains, strain wild type, hits give low values 1.01
